Assay results published in PubChem BioAssay (NCATS).
Results filed as inconclusive are left out. Activity calls are given as the source filed them. Calls follow the shape of the dose curve; as a rule, active = well fitted inhibition curve with a large enough effect; inconclusive = small, poorly fitted or top-dose-only effect; inactive = flat fitted curve, though single readings scatter. Where a SMILES comes first, the peptide text is derived from it. [ ]: non-standard residue; d: D form. pGlu = O=C1CC[C@@H](C(=O)O)N1

Assays:
[1] = Drug repurposing screens with cells derived from glioblastoma tumor samples (AID 1345199); conditions: GBM patient neurospheres viability, ATP luminescence, 48 h; also: nearly all actives have a fitted effect of over 40% in size
Method in brief: (§1)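 Primary testing used CD133+ neurospheres from four GBM patients, seven concentrations, 48 h exposure and ATP-based viability; confirmation added three slower-growing patient lines.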

astro = control astrocytes; assay: as above; conditions: viability, ATP luminescence, 48 h; series mostly up to 45.9 µM
Method in brief: as §1

[2] = at 45.9 µM (top of the series), tumour line B
[3] = at 45.9 µM (top of the series), tumour line D
[4] = at 46 µM (top of the series), tumour line A
[5] = at 46.1 µM (top of the series), tumour line C
[6] = at 20 µM (top of the series), tumour line C
[7] = at 21.2 µM (top of the series), tumour line B
[8] = at 21.2 µM (top of the series), tumour line D
[9] = at 21.3 µM (top of the series), tumour line A
% is scaled to controls: 0 for no effect and ±100 for the full control effect.

O=P(O)(O)OC[C@H]1O[C@](O)(COP(=O)(O)O)[C@@H](O)[C@@H]1O
inactive: activity, negative = cell killing [1, 2] -4.16% | activity, negative = cell killing [1, 3] -21.7% | activity, negative = cell killing [1, 4] -47.3% | activity, negative = cell killing [1, 5] -3.41% | Potency (astro)

CO/N=C(\C(=O)N[C@@H]1C(=O)N2C(C(=O)O)=C(CSc3nc(C)c(CC(=O)O)s3)CS[C@H]12)c1csc(N)n1
inactive: activity, negative = cell killing [1, 2] -4.93% | activity, negative = cell killing [1, 3] 3.79% | activity, negative = cell killing [1, 4] -22% | activity, negative = cell killing [1, 5] -20.8% | Potency (astro)

F[Si-2](F)(F)(F)(F)F
inactive: activity, negative = cell killing [1, 2] 5.47% | activity, negative = cell killing [1, 3] -3.02% | activity, negative = cell killing [1, 4] -17.6% | activity, negative = cell killing [1, 5] 30.2% | Potency (astro)

NC(=O)c1ccc[n+]([C@@H]2O[C@H](COP(=O)([O-])OP(=O)(O)OC[C@H]3O[C@@H](n4cnc5c(N)ncnc54)[C@H](O)[C@@H]3O)[C@@H](O)[C@H]2O)c1
inactive: activity, negative = cell killing [1, 6] -16.9% | activity, negative = cell killing [1, 7] 8.41% | activity, negative = cell killing [1, 8] -3.83% | activity, negative = cell killing [1, 9] -22.7% | Potency (astro)

NC(N)=NCC1COC2(CCCCC2)O1 (stereo not given)
inactive: activity, negative = cell killing [1, 6] -12.8% | activity, negative = cell killing [1, 7] -14.2% | activity, negative = cell killing [1, 8] -12.9% | activity, negative = cell killing [1, 9] -18.6% | Potency (astro)

CSCCC(N)C(=O)O (stereo not given)
inactive: activity, negative = cell killing [1, 2] -9.94% | activity, negative = cell killing [1, 3] -6.77% | activity, negative = cell killing [1, 4] -11.9% | activity, negative = cell killing [1, 5] -3.8% | Potency (astro)

CC[C@H](C)[C@H](NC(=O)[C@H](Cc1ccccc1)NC(=O)[C@H](C)NC(=O)[C@H](CC(=O)O)NC(=O)[C@H](CCCCN)NC(=O)[C@H](CO)NC(=O)[C@@H]1CCCN1C(=O)[C@@H]1CCC(=O)N1)C(=O)NCC(=O)N[C@@H](CC(C)C)C(=O)N[C@@H](CCSC)C(N)=O ([pGlu]PSKDAFIGLM-NH2)
inactive: activity, negative = cell killing [1, 2] -11.4% | activity, negative = cell killing [1, 3] 13.8% | activity, negative = cell killing [1, 4] -9.58% | activity, negative = cell killing [1, 5] -14.3% | Potency (astro)
